Calls of active or inactive are those of the source. How the source made its calls: active means hit-call score of the fitted dose curve at least 0.9, where 1 is the maximum; inactive means score below 0.9.
The compounds below were run against Paired box protein Pax-6 (Homo sapiens) (UniProt P26367) (assay: ATG_Pax6_CIS: Attagene CIS-FACTORIAL HepG2 Assay for human Paired Box 6 (PAX6) (AID 2282956)). Details: HepG2 CIS-FACTORIAL PAX6 reporter transcription, RNA readout; actives raise or lower the signal.
Procedure: ATG_CIS is a cell-based, multiplexed-readout assay that uses HepG2, a human liver cell line, with measurements taken at 24 hours after chemical dosing in a 24-well plate.ATG_Pax6_CIS is one of 52 assay component(s) measured or calculated from the ATG_CIS assay. It is designed to make measurements of mRNA induction, a form of inducible reporter, as detected with fluorescence intensity signals by Reverse transcription polymerase chain reaction (RT-PCR) and Capillary electrophoresis technology.Data from the assay component ATG_Pax6_CIS was analyzed into 1 assay endpoint. This assay endpoint, ATG_Pax6_CIS, was analyzed with bidirectional fitting relative to DMSO as the negative control and baseline of activity. Using a type of inducible reporter, measures of mRNA for gain or loss-of-signal activity can be used to understand the reporter gene at the transcription factor-level as they relate to the gene PAX6. Furthermore, this assay endpoint can be referred to as a primary readout, because this assay has produced multiple assay endpoints where this one serves a reporter gene function. To generalize the intended target to other relatable targets, this assay endpoint is annotated to the dna binding intended target family, where the subfamily is paired box protein.
Human liver HepG2 cells are transiently transfected with multiple reporter transcription units (MRTUs) in 6-well plates using FuGene 6 reagent (Roche; 3 ml FuGene/1 mg DNA). The MRTU constructs are regulated by a cis-regulating element (promoter). […] A major difference between the CIS and TRANS system is that in CIS activities of endogenous TFs are measured, whereas the TRANS assay evaluates changes in activities of exogenous, chimeric NR-Gal4 proteins. […] At the end of 24 hour incubation, total RNA was isolated using TriZol reagent (Invitrogen). The isolated RNA is then reverse-transcribed using oligo(dT) primer and Mo-MLV reverse transcriptase (Invitrogen) with DNAse I (Ambion) treatment for 30 min. The one-tenth of the produced cDNA was amplified by PCR using Taq DNA polymerase (Invitrogen) and two reporter sequence-specific primers. The PCR products were fluorescently labeled by primer extension with 6-arboxyfluorescein (6-FAM) 5'-labeled reporter sequence-specific primer (2 min at 95 C, 20 s at 68 C and 10 min at 72 C) and these products were digested with 5U of HpaI (New England Biolabs) for 2h at 37 C. The fragments were purified using Qiaquick PCR columns (Qiagen), analyzed on an ABI 3130xL genetic analyzer (Applied Biosystems) with peak positions identified by using a set of X-rhodamine (ROX)-labeled MapMarker1000 molecular weight standards (BioVentures). The raw capillary electrophoresis data was processed using Attagraph software (Attagene).

Sequence of Paired box protein Pax-6 (Homo sapiens) (P26367 whole entry, looked up): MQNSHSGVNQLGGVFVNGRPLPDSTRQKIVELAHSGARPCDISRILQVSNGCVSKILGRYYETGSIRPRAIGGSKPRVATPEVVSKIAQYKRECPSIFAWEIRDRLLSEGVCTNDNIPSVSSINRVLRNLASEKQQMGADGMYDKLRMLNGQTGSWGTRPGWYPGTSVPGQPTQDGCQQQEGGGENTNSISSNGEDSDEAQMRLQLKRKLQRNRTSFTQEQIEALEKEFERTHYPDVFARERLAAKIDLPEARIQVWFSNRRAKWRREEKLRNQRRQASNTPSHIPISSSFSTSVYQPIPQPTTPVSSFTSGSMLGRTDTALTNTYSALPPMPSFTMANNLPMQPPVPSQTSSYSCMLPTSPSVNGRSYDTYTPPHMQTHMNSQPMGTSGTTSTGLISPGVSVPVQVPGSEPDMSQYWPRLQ

Compound | outcome | AC50
CCCCCCCCCOC(C)=O | inactive | –
C=COCCOCCOCCOC=C | inactive | –
CCCCCCCCCCCCOCCO | inactive | –
CC(C)(Oc1ccc(CCNC(=O)c2ccc(Cl)cc2)cc1)C(=O)O | inactive | –
C=C[C@@H](C)CCC=C(C)C | inactive | –
OCCOc1cccc(OCCO)c1 | inactive | –
ClCCCl | inactive | –
CC(=O)[O][Al][O]C(C)=O | inactive | –
CCn1c2ccccc2c2cc(N)ccc21 | inactive | –
Nc1ccc(F)c([N+](=O)[O-])c1 | inactive | –
CCC(=O)/C=C/C1C(C)=CCCC1(C)C (stereo not given) | inactive | –
O=C1c2ccccc2C(=O)N1SC1CCCCC1 | inactive | –
Cc1ccc(C=O)cc1 | inactive | –
Nc1ccc(S(N)(=O)=O)cc1 | inactive | –
COc1ccc(NC(=O)CC(C)=O)cc1 | inactive | –
O=C(O)c1ccc([N+](=O)[O-])cc1 | inactive | –
O=S(=O)(O)c1cccc2c(S(=O)(=O)O)cccc12 | inactive | –
CNC(=O)Oc1ccc2c(c1)[C@]1(C)CCN(C)[C@@H]1N2C | inactive | –
COc1cccc(OC)c1 | inactive | –
CC(C)Oc1ccccc1O | inactive | –

Compound | outcome | AC50
Cc1ccc(C(=O)O)o1 | inactive | –
O=C1O[C@@H]2[C@@H](O)[C@H](O)O[C@@H]2[C@H]1O | inactive | –
O=c1[nH]c(=O)n([C@H]2CCCO2)cc1F | inactive | –
NCCOCCO | inactive | –
Cc1ccc2sc3cccc(C)c3c2c1 | inactive | –
COC(=O)Cc1cccc2ccccc12 | inactive | –
NCCNCCN | inactive | –
CCCCNC(=O)NS(=O)(=O)c1ccc(C)cc1 | inactive | –
Nc1cc([N+](=O)[O-])ccc1O | inactive | –
Cc1ccc(O)c(C(C)(C)C)c1 | – | 138 µM (active)
CC(CN1c2ccccc2Sc2ccccc21)N(C)C (stereo not given) | – | 44 µM (active)
NCCCN1CCOCC1 | inactive | –
c1cc(C(c2ccc(OCC3CO3)cc2)c2ccc(OCC3CO3)cc2)ccc1OCC1CO1 (stereo not given) | – | 9.85 µM (active)
CC1=CCC(O)(C(C)C)CC1 (stereo not given) | inactive | –
C[C@H]1C[C@@H]2[C@H]([C@@H](O)C[C@@]3(C)[C@H]2CC[C@]3(O)C(=O)CO)[C@@]2(C)C=CC(=O)C=C12 | inactive | –
Cc1ccc(Nc2ccc(O)c3c2C(=O)c2ccccc2C3=O)cc1 | inactive | –
CCC(C)CCCC(C)(C)O (stereo not given) | inactive | –
CC1CC(OC(=O)c2ccccc2O)CC(C)(C)C1 (stereo not given) | inactive | –
Nc1nc2ccc([N+](=O)[O-])cc2s1 | inactive | –
CCCCOCCOCCOCCOCCO | inactive | –

— PubChem BioAssay (EPA / NIEHS)
